Drawing on PubChem BioAssay (NCATS), this text covers Potency, max response and activation for six compounds.

Values joined by “and” are separate entries in the source; they are usually repeats but may differ in a detail not shown here. Equal entries are not always repeated. Records with an inconclusive call do not appear. Active and inactive are the calls of the source. Unless noted, calls come from the whole dose curve; as a rule, active = well fitted curve in the direction sought with a large enough effect; inconclusive = small, poorly fitted or top-dose-only effect, or another doubt; inactive = no such curve, though single readings can be large; an effect the other way counts as inactive or inconclusive.

Experiment [1] in a line: Cell Viability - LYMP2-001 (AID 921).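 Note: series mostly up to about 92 µM; 0% = DMSO only and full inhibition = tetraoctylammonium bromide control wells; nearly all actives have a fitted effect of over 70% in size.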 The gist of the method: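 Cellular ATP loss read by luciferase luminescence after 24 h compound exposure at 37 C in complete medium. LYMP2-001 lymphoblastoid cells, 2500/well; qHTS concentration-response data fitted with Hill equation for AC50.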
Experiment [2] in a line: MultiTox-Fluor Cytotoxicity Assay - LYMP1-002 - Dead Cells (AID 960).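 Note: cells exposed to compound for 16 h at 37 °C; 0% = DMSO and 100% = tetraoctylammonium bromide; nearly all actives have a fitted effect of over 60% in size.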 The method, boiled down:
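Concentration-dependent increases in membrane-leaked protease activity are quantified in LYMP1-002 cells after 16 hr treatment; values are normalized against DMSO and tetraoctylammonium bromide (15 uM) controls and AC50 derived by Hill modeling.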

A short description of experiment [3]: Cell Viability - LYMP2-005 (AID 967).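 Note: series mostly up to about 92 µM; plate controls were DMSO only for no effect and 92 µM tetraoctylammonium bromide control for full effect.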 The method, boiled down: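 LYMP2-005 human lymphoblastoid cells (2500/well) were treated with compounds for 24 h at 37 C. Intracellular ATP was then measured by CellTiter-Glo luminescence after 30 min at room temperature. AC50 values came from Hill-equation fits of qHTS concentration-response data.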
The nature of experiment [4]: Cell Viability - LYMP2-011 (AID 969).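 Note: cells exposed to compound for 24 hours; 0% = DMSO only and full inhibition = 92 µM tetraoctylammonium bromide; nearly all actives have a fitted effect of over 60% in size.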 The method, boiled down: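 Cells seeded at 2500 per well rest 5 hr before compound addition, then incubate 24 hr at 37 C. CellTiter-Glo reagent is added for 30 min at room temperature before luminescence detection.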
Experiment [5] is described as follows: Cell Viability - LYMP2-013 (AID 970).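 Note: series mostly up to about 92 µM; 0% = DMSO only and full inhibition = tetraoctylammonium bromide control; nearly all actives have a fitted effect of over 55% in size.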 The method, boiled down: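 In complete culture medium, human lymphoblastoid cells were dosed for 24 hr at 37 C, with tetraoctylammonium bromide (6.4pM to 92 uM) as positive control. Viability reflects luciferase-based ATP signal; AC50 derived from concentration-response curves.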
The nature of experiment [6]: Cell Viability - LYMP2-017 (AID 972).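 Note: series mostly up to about 92 µM; cells exposed to compound for 24 hours at 37 °C; % is set by controls: 0 for no effect and ±100 for the full control effect; nearly all actives have a fitted effect of over 55% in size.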 The method, boiled down: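 In this qHTS format, lymphoblastoid cells in complete medium receive test compound for a day at 37 C before ATP content is quantified by luciferase luminescence. Reported AC50 figures come from standard Hill-equation curve fitting.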
The nature of experiment [7]: Cell Viability - LYMP2-023 (AID 975).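 Note: cellular ATP measured by luciferase luminescence as viability proxy; series mostly up to about 92 µM; cells exposed to compound for 24 hours at 37 °C; plate controls were DMSO only for no effect and 92 µM tetraoctylammonium bromide control for full effect; nearly all actives have a fitted effect of over 55% in size.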 The method, boiled down: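 In this qHTS, ATP-based luciferase luminescence (CellTiter-Glo) is quantified in human lymphoblastoid cells after 24 hr compound treatment at 37 C; tetraoctylammonium bromide serves as positive control. Concentration-response curves are Hill-fitted to give AC50.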
The nature of experiment [8]: Cell Viability - LYMP2-002 (AID 977).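 Note: series mostly up to about 92 µM; plate controls were DMSO only for no effect and 92 µM tetraoctylammonium bromide for full effect.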 The gist of the method:
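In this qHTS viability screen, 2500 human lymphoblastoid cells per well receive compound for 24 hr at 37 C, and luciferase-based ATP luminescence gives the viability signal. Tetraoctylammonium bromide serves as positive control.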

Experiment [9] in a line: Cell Viability - LYMP2-007 (AID 979).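 Note: cells exposed to compound for 24 h before reading; 0% = DMSO only and the negative end = 92 µM tetraoctylammonium bromide; nearly all actives have a fitted effect of over 60% in size.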 The method, boiled down: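 Measured via luciferase-based ATP quantitation: lymphoblastoid cells, 24 hr compound exposure at 37 C, AC50 from Hill fits.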
Experiment [10] is described as follows: Cell Viability - LYMP2-014 (AID 983).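 Note: series mostly up to about 92 µM; plate controls were DMSO only for no effect and 92 µM tetraoctylammonium bromide for full effect; nearly all actives have a fitted effect of over 50% in size.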 The method, boiled down: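 Quantitative HTS in lymphoblastoid cells: 24 hr compound exposure, then CellTiter-Glo ATP luminescence. Positive control was tetraoctylammonium bromide, 6.4pM to 92 uM.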
The nature of experiment [11]: Cell Viability - LYMP2-016 (AID 984).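 Note: cells exposed to compound for 24 hours at 37 °C; % is set by controls: 0 for no effect and ±100 for the full control effect; nearly all actives have a fitted effect of over 55% in size.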 The method, boiled down:
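Cytotoxicity was scored by luminescent ATP content (CellTiter-Glo) after 24 h compound exposure at 37 C of a human lymphoblastoid line at 2500 cells/well. Concentration-response data were fitted to the Hill equation for AC50.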

Experiment [12] in a line: Cell Viability - LYMP2-018 (AID 985).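 Note: plate controls were DMSO only for no effect and tetraoctylammonium bromide at 92 µM for full effect; nearly all actives have a fitted effect of over 50% in size.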 The gist of the method: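 In this qHTS viability assay, cells are treated for 24 hr and cellular ATP is quantified by luciferase-based luminescence, with tetraoctylammonium bromide as positive control.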
Experiment [13] is described as follows: Cell Viability - LYMP2-020 (AID 986). The method, boiled down: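 Cells at 2500 per well receive a 24 hr compound exposure at 37 C. Viability is measured as ATP-dependent luciferase luminescence, with AC50 modeled from qHTS concentration-response curves.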
A short description of experiment [14]: Cell Viability - LYMP2-022 (AID 987). The gist of the method: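 In this qHTS cytotoxicity screen, compound titrations were incubated 24 hr at 37 C with human lymphoblastoid cells in complete medium. Luciferase-based ATP luminescence provided the viability signal.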
Experiment [15] can be described thus: Cell Viability - LYMP2-024 (AID 988).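 Note: plate controls were DMSO only for no effect and 92 µM tetraoctylammonium bromide for full effect; nearly all actives have a fitted effect of over 60% in size.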 The method, boiled down:
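Cells at 2500 per well received compound for 24 hr after a 5 hr settling period. Viability was scored by CellTiter-Glo luminescence, with AC50 from Hill fits.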

In experiment [16] the target is Retinoic acid receptor RXR-alpha (Homo sapiens) (UniProt P19793). Nature of the experiment: qHTS assay for small molecule agonists of retinoid X receptor alpha signaling (AID 588544; calls by dose curve;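 note: 0% = DMSO basal wells and 100% = reference agonist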). For orientation: In qHTS, concentration-response curves come from the screen itself.
Chain of Retinoic acid receptor RXR-alpha (Homo sapiens) (P19793 whole entry, looked up): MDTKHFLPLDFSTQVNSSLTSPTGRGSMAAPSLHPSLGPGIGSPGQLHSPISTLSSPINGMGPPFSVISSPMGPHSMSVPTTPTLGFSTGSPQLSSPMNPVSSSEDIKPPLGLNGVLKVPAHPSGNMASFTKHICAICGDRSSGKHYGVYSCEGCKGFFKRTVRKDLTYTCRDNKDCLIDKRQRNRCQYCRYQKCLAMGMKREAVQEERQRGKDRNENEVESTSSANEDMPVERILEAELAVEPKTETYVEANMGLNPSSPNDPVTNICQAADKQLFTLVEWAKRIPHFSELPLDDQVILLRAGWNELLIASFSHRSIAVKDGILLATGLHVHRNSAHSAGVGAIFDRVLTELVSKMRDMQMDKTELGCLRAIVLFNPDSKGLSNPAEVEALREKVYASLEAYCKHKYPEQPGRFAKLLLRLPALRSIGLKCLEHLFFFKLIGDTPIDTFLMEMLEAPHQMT
A short description of experiment [17]: qHTS assay for small molecule antagonists of retinoid X receptor alpha signaling (AID 588546; active = well fitted inhibition curve with a large enough effect in the signal ratio, with a control signal flat, not every such curve was filed as active; the % refers to the signal ratio;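 note: cells stimulated with 9-cis-retinoic acid as agonist; % is set by controls: 0 for no effect and ±100 for the full control effect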). The note with it: HEK293T RXRa-UAS-bla, beta-lactamase ratio, antagonist mode; measured here: W530 green channel, cytotoxicity proxy. The gist of the method:
(§1)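 Beta-lactamase reporter inhibition, read as CCF4 fluorescence ratio (ex 405, em 460/530 nm) after 2 h at RT. HEK293T UAS-bla cells, 2500/well, were stimulated with 9-cis-RA at 500 or 100 nM final alongside test compound for 18 h at 37 C.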

In experiment [18] the target is Retinoic acid receptor RXR-alpha (Homo sapiens) (UniProt P19793). Described as above. Conditions: HEK293T RXRa-UAS-bla, beta-lactamase ratio, antagonist mode. The method, boiled down: as §1
The nature of experiment [19]: qHTS assay for small molecule disruptors of the mitochondrial membrane potential - 1 hr assay (AID 651754; calls by dose curve; note: % is set by controls: 0 for no effect and ±100 for the full control effect; nearly all actives have a fitted effect of over 35% in size). The gist of the method:
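In this qHTS format, a 1 hr compound treatment of HepG2 cells precedes Mito-MPS staining, and membrane potential is judged from aggregate (red) against monomer (green) fluorescence intensity.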

Experiment [20] in a line: qHTS assay for environmental chemicals that activate the Aryl hydrocarbon Receptor (AhR) signaling pathway (AID 651777). Note: % of control where 0% means no effect; nearly all actives have a fitted effect of over 15% in size. Conditions: 1A2-DRE human hepatoma cells, luciferase, 24 h; activation: stronger effect = higher value. The gist of the method:
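Following a 24 hr incubation with test chemicals at 37 C and 5% CO2, 1A2-DRE human hepatoma cells received One-Glo reagent; after 30 min at room temperature, luciferase output reflected CYP1A2 induction via AhR.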

Turning to `Clc1nc(Cl)nc(Nc2ccccc2Cl)n1`, the Potency result in experiment [1], in experiment [2], in experiment [3], in [4], in experiment [5] and in experiment [6] was “inactive” in each case. Also, the Potency entry in experiment [7], in experiment [8], in experiment [9], in [10], in experiment [11] and in experiment [12] was “inactive” throughout. Besides, the Potency result in [13], in [14], in experiment [15], in experiment [16] and in experiment [19] was “inactive” throughout. The results for the max response in experiment [17] and in experiment [18] were 1.32% and 8.47% (inactive), respectively. Moreover, in experiment [20], the activation was 3.35% (inactive) and 3.56% (inactive).
In the case of `CCOP(=S)(OCC)SCSC(C)(C)C`, the Potency result in [1], in [2], in experiment [3], in experiment [4], in experiment [5] and in experiment [6] was “inactive” in each case. Also, the Potency entry in experiment [7], in experiment [8], in [9], in experiment [10], in experiment [11] and in [12] was “inactive” throughout. Besides, the Potency entry in [13], in experiment [14], in [15], in experiment [16] and in experiment [19] was “inactive” in each case. In addition, the max response in [17] is -10.4% and -6.52%; in experiment [18] it was -12% (inactive) and 0.279% (inactive). Besides, in experiment [20], the activation was 0.254% (inactive) and 2.38% (inactive).
For `Brc1ccc(Oc2cc(Br)c(Br)cc2Br)c(Br)c1`, the Potency entry in experiment [1], in experiment [2], in experiment [3], in [4], in experiment [5] and in [6] was “inactive” throughout. Moreover, the Potency entry in experiment [7], in experiment [8], in experiment [9], in experiment [10], in experiment [11] and in [12] was “inactive” each time. Also, the Potency entry in experiment [13], in experiment [14] and in experiment [15] was “inactive” in each case. Further, the max response in experiment [17] is 10.6% and 6.53%; in experiment [18], -5.38% (inactive) and -23.6% (inactive). Moreover, the activation in [20] is 5.38% (inactive) and 0.601% (inactive) and 5.34% (inactive).
Consider `[O-][Br+2]([O-])O`, for which the Potency result in experiment [1], in experiment [2], in [3], in [4], in experiment [5] and in [6] was “inactive” in each case. Further, the Potency entry in experiment [7], in experiment [8], in [9], in experiment [10], in experiment [11] and in [12] was “inactive” in each case. Also, the Potency result in experiment [13], in [14], in experiment [15], in experiment [16] and in [19] was “inactive” throughout. Besides, the max response in experiment [17] was -4.01% and -4.2%; in experiment [18], 9.17% (inactive) and 7.78% (inactive). Moreover, in experiment [20], the activation was 0.946% (inactive) and -0.602% (inactive).
As for `ClC(Cl)=C(Cl)Cl`, the Potency entry in experiment [1], in experiment [2], in experiment [3], in [4], in [5] and in experiment [6] was “inactive” throughout. In addition, the Potency result in [7], in experiment [8], in [9], in experiment [10], in [11] and in experiment [12] was “inactive” each time. Also, the Potency entry in experiment [13], in experiment [14], in [15], in experiment [16] and in experiment [19] was “inactive” throughout. The max response was -6.82% and -0.572% in experiment [17]; 2.53% (inactive) and 3.68% (inactive) in experiment [18]. For the same compound, the activation in experiment [20] is -0.882% (inactive) and 0.706% (inactive).
For the compound `C=CC(N)=O`, the Potency entry in experiment [1], in experiment [2], in experiment [3], in [4], in experiment [5] and in experiment [6] was “inactive” each time. The Potency entry in experiment [7], in experiment [8], in experiment [9], in [10], in experiment [11] and in experiment [12] was “inactive” in each case. In addition, the Potency entry in experiment [13], in experiment [14], in experiment [15], in experiment [16] and in experiment [19] was “inactive” each time. For the same compound, the max response was -10.1% and 0.0016% and -8.94% in experiment [17]; 17% (inactive) and -9.44% (inactive) and -5.75% (inactive) in [18]. The activation in experiment [20] was 0.655% (inactive) and -0.766% (inactive) and 0.336% (inactive).
